Test in all cases: NCI-60 one-dose screen, 48 h (100 = growth as untreated, 0 = no growth, -100 = all killed)
Settings in all cases: 10 µM

In experiment [1] the test system is NCI-H23 lung.
Experiment [2] relates to NCI-H226 lung.
The test system of experiment [3] is NCI-H322M lung.
Experiment [4] deals with HOP-62 NSCLC.
The test system of experiment [5] is NCI-H460 lung.
Experiment [6] has as its system NCI-H522 lung.
For experiment [7], the system named is A549/ATCC NSCLC.
The test system of experiment [8] is 786-0 renal.
For experiment [9], the system named is COLO 205 colon.
Experiment [10] concerns DU-145 prostate.

About 83,000 compounds went through this panel and 20% of them were active in at least one assay; those are over-represented in the sample as a whole.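 Note: values are percent growth. 100 is the growth of untreated cells, values between 100 and 0 indicate rising inhibition; between -100 and 0 indicates cell death.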 A number with no mark means an inactive call. Active and inactive are the calls of the source. How the source made its calls: active means growth percent below 10; inactive means the rest.

For the compound `O=C(Nc1nc2ccccc2s1)Nc1ccc([N+](=O)[O-])cc1Cl`, the growth is 36.9% in [1]; 103% in [2]; 33.3% in [3]; 110% in experiment [4]; 32.6% in [5]; -22.6% (active) in [6]. The growth in experiment [7] was -53.1% (active); in experiment [8], -23.5% (active); in experiment [9], 111%; in [10], 87%.

`COc1ccc2nc3cc(Cl)ccc3c(NCCNCC(C)O)c2c1` (stereo unspecified): the growth is 42.8% in [1]; 67.9% in experiment [2]; 25.8% in experiment [3]; 19% in experiment [4]; 0.055% (active) in [5]; -56.5% (active) in experiment [6]. The growth is -3.68% (active) in experiment [7], 35.5% in experiment [8], 8.35% (active) in [9] and 28.8% in experiment [10].

As to `COc1ccc(-c2cc(/C=C3\C(=O)Nc4ccc(OC)cc43)[nH]n2)cc1`, the growth in experiment [1] is 67.1%; in experiment [2] it was 69.8%; in experiment [3], 53.9%; in [4], 50.7%; in experiment [5], 16.4%; in [6], 11.1%. Also, the growth in [7] was 40.6%; in experiment [8], 65.3%; in experiment [9], 13%; in experiment [10] it was 40.4%.

As to `COc1ccc2c(c1)N(CCO)C1=C(C(=O)OC1)C2c1ccc(OC)c(OC)c1` (stereo unspecified), the growth in [1] is 46.1%; in [2], 46.7%; in [3] it was 61.3%; in [4], 39%; in [5] it was 16.9%; in [6], -12.4% (active). Besides, the growth is 50.4% in [7], 42.2% in experiment [8], 29.7% in experiment [9] and 55.6% in [10].

For `CSCCCNC(=O)c1ccc2c(c1)/C(=C/c1[nH]c(C)cc1C)C(=O)N2`, the growth in experiment [1] was 28.6%; in experiment [2], 41.8%; in [3] it was 50.4%; in [4] it was 35.5%; in [5], 30.8%; in [6], 41%. The growth was 29.2% in experiment [7], 6.49% (active) in experiment [8], 31.5% in experiment [9] and 27.9% in experiment [10].

As for `COc1ccc(/C=C/C(C)=N/OCC(=O)O)cc1`, the growth in experiment [1] is 103%; in [2], 99.6%; in [3], 106%; in experiment [4] it was 105%; in experiment [5] it was 108%; in [6], 92.8%. Besides, the growth is 102% in experiment [7], 98.1% in experiment [8], 98.9% in [9] and 104% in [10].

On to `COC(=O)C(C(C[N+](=O)[O-])c1ccccc1)=P(c1ccccc1)(c1ccccc1)c1ccccc1` (stereo unspecified), for which the growth was 92.4% in experiment [1]; 96.6% in experiment [2]; 94.3% in [3]; 96.1% in [4]; 101% in experiment [5]; 83.3% in [6]. The growth in experiment [7] is 101%; in [8], 96.1%; in experiment [9], 106%; in [10] it was 89.6%.

On to `c1ccc2c(-c3nc(N4CCOCC4)c4c5c(sc4n3)CCCCCC5)cccc2c1`, for which the growth is 107% in [1]; 93.8% in experiment [2]; 110% in experiment [3]; 101% in experiment [4]; 104% in experiment [5]; 91.2% in [6]. Also, the growth in experiment [7] is 97.7%; in experiment [8] it was 103%; in experiment [9], 114%; in experiment [10] it was 119%.

Take `CC(C)=CCc1ccc(O)c(=O)cc1C(C)C`: the growth in experiment [1] was 12.9%; in experiment [2], 4.5% (active); in experiment [3], 10.5%; in experiment [4], 14.6%; in experiment [5], 5.04% (active); in experiment [6] it was 28.5%. Moreover, the growth in [7] was 9.13% (active); in experiment [8], 6.68% (active); in experiment [9], 26.7%; in [10], 28.5%.

Take `Clc1nc(Cl)c2c(ncn2C/C=C\Cn2cnc3c(Cl)nc(Cl)nc32)n1`: the growth in [1] was -15.8% (active); in experiment [2], -80.1% (active); in experiment [3] it was 8.09% (active); in experiment [4], 11.2%; in [5], 0.846% (active); in [6], -70.6% (active). The growth in experiment [7] was -79.4% (active); in [8] it was -4.46% (active); in experiment [9], -51.5% (active).

On to `COc1ccc2c(c1)[n+]([O-])c(C#N)c(NC(=O)c1ccco1)[n+]2[O-]`, for which the growth is 99.9% in experiment [1]; 97.7% in experiment [2]; 95.2% in experiment [3]; 93.7% in experiment [4]; 107% in experiment [5]; 98.1% in experiment [6]. Further, the growth was 111% in [7], 105% in [8] and 96.2% in experiment [9].

Turning to `CCCC(F)C(=O)O` (stereo unspecified), the growth in [1] was 105%; in experiment [2], 114%; in experiment [3] it was 90.9%; in [4], 113%; in [5], 106%; in experiment [6] it was 89.5%. For the same compound, the growth in experiment [7] is 92%; in [8], 97.2%; in [9], 108%; in experiment [10] it was 117%.

`O=C1C(c2ccccc2)C2C=CC(C2)N1O` (stereo unspecified): the growth was 105% in [1]; 101% in experiment [2]; 102% in [3]; 105% in [4]; 111% in experiment [5]; 96.4% in experiment [6]. In addition, the growth in experiment [7] is 112%; in experiment [8] it was 102%; in [9] it was 104%; in experiment [10], 114%.

Turning to `COc1cc(-c2cc(/C=C3\C(=O)Nc4cc(Cl)ccc43)[nH]n2)cc(OC)c1OC`, the growth was 69.7% in experiment [1]; 50.4% in experiment [2]; 47.5% in experiment [3]; 43.3% in experiment [4]; 34.7% in experiment [5]; 31.9% in experiment [6]. Besides, the growth in [7] is 43%; in experiment [8], 93.7%; in [9], 7.07% (active); in experiment [10] it was 43.8%.

For `Cc1cccc(NC2=C(C#N)C(=O)NC3(CCCC3)S2)c1`, the growth in [1] was 100%; in [2], 96.5%; in [3], 112%; in experiment [4], 98.7%; in experiment [5], 107%; in [6], 15.8%. The growth in [7] was 30.2%; in [8], 103%; in [9], 127%; in experiment [10], 117%.

Consider `COc1ccc(C2=Nc3c(C)nn(-c4ccccc4)c3NC(c3ccc(Oc4ccnc5cc(Cl)ccc45)c(OC)c3)C2)cc1` (stereo unspecified), for which the growth in [1] is 77.8%; in experiment [2] it was 74.3%; in [3] it was 95.1%; in experiment [4], 113%; in experiment [5] it was 81.6%; in [6] it was 62.1%. Also, the growth was 84% in experiment [7], 89.8% in experiment [8], 83.6% in experiment [9] and 100% in experiment [10].

Turning to `CCN(CCCCCCN1CC(=O)N(CCCCCCN(CC)Cc2ccccc2OC)CC1=O)Cc1ccccc1OC`, the growth in experiment [1] is 60.4%; in [2] it was 107%; in [3], 96.5%; in [4], 79.7%; in experiment [5] it was 75.1%; in experiment [6], 76%. Moreover, the growth in experiment [7] was 85.8%; in experiment [8], 74.2%; in experiment [9] it was 54.6%; in [10], 76.7%.

Turning to `COc1cc2c(cc1OCCCCCCN1CCN(CC(=O)Nc3ccc(Cl)cc3C(=O)c3ccccc3Cl)CC1)N=CC1CCCN1C2=O` (stereo unspecified), the growth is -56.1% (active) in experiment [1]; -82% (active) in experiment [2]; -97.8% (active) in [3]; -77.9% (active) in experiment [4]; -30.5% (active) in experiment [5]; -69% (active) in [6]. For the same compound, the growth in [7] was -93% (active); in experiment [8] it was -85.4% (active); in [9] it was -60.1% (active).

Take `COC(=O)C1(C)Cc2cc(OC(C)=O)c(OC(C)=O)cc2N1` (stereo unspecified): the growth in experiment [1] was 91.5%; in experiment [2] it was 113%; in experiment [3], 116%; in experiment [4], 117%; in [5], 107%; in [6] it was -55.8% (active). Also, the growth in experiment [7] was 31.6%; in experiment [8] it was 103%; in [9], 53.7%; in [10], 104%.

For `COc1ccc2c(c1)O/C(=C\c1ccc([N+](=O)[O-])o1)C2=O`, the growth is -3.07% (active) in [1]; 22.3% in experiment [2]; 41.5% in experiment [3]; -12.4% (active) in [4]; -20.9% (active) in experiment [5]; -63% (active) in experiment [6]. Also, the growth is -10.9% (active) in experiment [7], -27.3% (active) in experiment [8], -79.4% (active) in [9] and -11.1% (active) in [10].

For the compound `CC1CC(=O)OC(C)C1` (stereo unspecified), the growth was 102% in experiment [1]; 93.1% in [2]; 103% in experiment [3]; 92.2% in [4]; 104% in [5]; 103% in [6]. The growth was 95.8% in [7], 101% in experiment [8], 112% in [9] and 111% in [10].

`COc1cc(C(=C2O[C@@H]([C@H]3COC(C)(C)O3)[C@H]3OC(C)(C)O[C@@H]23)c2cc(OC)c(OC)c(OC)c2)cc(OC)c1OC`: the growth is 95.2% in experiment [1]; 94.4% in [2]; 103% in experiment [3]; 104% in [4]; 111% in [5]; 106% in experiment [6]. For the same compound, the growth in [7] is 106%; in [8], 97.2%; in experiment [9] it was 117%; in [10], 112%.

As for `O=[N+]([O-])c1ccc(N/N=C/c2cccc3ccccc23)nc1`, the growth in [1] is 102%; in experiment [2], 121%; in [3] it was 105%; in experiment [4], 110%; in experiment [5], 117%; in experiment [6] it was 84.8%. In addition, the growth in [7] was 92.4%; in [8], 99.2%; in [9], 102%; in experiment [10], 124%.

As to `COc1cc(/C=C/C(=O)c2ccc(Cl)cc2)ccc1OS(=O)(=O)c1ccc(C)cc1`, the growth in experiment [1] was 99.3%; in experiment [2], 98.5%; in experiment [3], 96.7%; in experiment [4], 95.1%; in experiment [5] it was 103%; in experiment [6], 81.7%. The growth in [7] was 99.9%; in experiment [8], 102%; in experiment [9], 110%; in [10], 105%.

Regarding `O=C(O)C(SC(C(=O)O)c1ccccc1)c1ccccc1` (stereo unspecified), the growth in experiment [1] is 99.8%; in experiment [2] it was 95.9%; in [3], 118%; in experiment [4] it was 107%; in experiment [5], 110%; in experiment [6] it was 108%. Also, the growth in experiment [7] was 103%; in [8], 103%; in [9] it was 113%; in [10], 104%.

On to `ClC(Cl)(Cl)c1nc2nccnc2[nH]1`, for which the growth is 108% in experiment [1]; 98.6% in experiment [2]; 90% in experiment [3]; 102% in experiment [4]; 102% in [5]; 95.4% in experiment [6]. The growth was 101% in experiment [7], 103% in experiment [8], 114% in experiment [9] and 112% in experiment [10].

Consider `O=C(O)c1ccc(Cl)cc1Nc1ccc(F)cc1`, for which the growth was 92.7% in [1]; 82.3% in [2]; 38.1% in experiment [3]; 96.7% in experiment [4]; 76.8% in experiment [5]; 82.6% in experiment [6]. Besides, the growth in [7] was 86.4%; in experiment [8] it was 68.6%; in experiment [9], 95.7%; in [10] it was 87.1%.

Take `Cc1cs/c(=N\NC(=O)c2cc(-c3cc4ccccc4o3)nn2-c2ccccc2)n1-c1ccccc1`: the growth was 85.9% in experiment [1]; 91.3% in [2]; 93.5% in experiment [3]; 97.9% in experiment [4]; 97.1% in [5]; 86.4% in [6]. Moreover, the figures for the growth in experiment [7], in experiment [8] and in [9] were 88.4%, 91.4% and 98.3%, respectively.

These data come from PubChem BioAssay (NCI).
